Measured values published in PubChem BioAssay AID720504 (National Center for Advancing Translational Sciences (NCATS), 2013).
Among all 360,000 compounds or so, about 10,000 (2.8%) were called active. Inconclusive results (about 4%) are left out. Shown is part of a subset that was picked to be rich in actives. A number with no mark means an inactive call. Calls follow the shape of the dose curve; as a rule, active = well fitted inhibition curve with a large enough effect; inconclusive = small, poorly fitted or top-dose-only effect; inactive = flat fitted curve, though single readings scatter.

What follows are compounds tested against Serine/threonine-protein kinase PLK1 (Homo sapiens) (UniProt P53350) (assay: qHTS for Inhibitors of PLK1-PDB (polo-like kinase 1 - polo-box domain): Primary Screen). Details: Plk1 PBD binding of FITC phosphopeptide, fluorescence polarization.
Sequence of Serine/threonine-protein kinase PLK1 (Homo sapiens) (P53350 whole entry, looked up, the tested form may be a part): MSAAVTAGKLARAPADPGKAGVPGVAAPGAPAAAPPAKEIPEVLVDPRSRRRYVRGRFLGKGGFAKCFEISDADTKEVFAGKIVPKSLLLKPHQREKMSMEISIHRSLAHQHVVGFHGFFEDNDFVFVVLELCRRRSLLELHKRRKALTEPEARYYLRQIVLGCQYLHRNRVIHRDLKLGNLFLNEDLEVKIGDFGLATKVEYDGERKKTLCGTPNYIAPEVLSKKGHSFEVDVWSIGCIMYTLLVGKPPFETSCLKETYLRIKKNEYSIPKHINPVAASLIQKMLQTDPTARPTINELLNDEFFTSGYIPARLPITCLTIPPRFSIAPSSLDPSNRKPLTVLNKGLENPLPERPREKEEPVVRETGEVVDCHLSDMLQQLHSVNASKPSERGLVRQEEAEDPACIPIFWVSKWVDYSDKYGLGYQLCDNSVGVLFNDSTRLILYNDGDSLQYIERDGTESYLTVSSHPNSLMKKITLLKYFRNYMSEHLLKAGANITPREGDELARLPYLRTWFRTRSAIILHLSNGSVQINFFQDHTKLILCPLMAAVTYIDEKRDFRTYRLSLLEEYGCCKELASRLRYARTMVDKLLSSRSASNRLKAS
% is scaled to controls: 0 for no effect and ±100 for the full control effect; potency is read from the fitted curve at half-maximal effect.
Also: nearly all actives have a fitted effect of over 65% in size.
For max response, negative = inhibition in this document: series mostly up to about 57 µM.

In order of rising max response, negative = inhibition:
1. CCCOc1ccc(Cn2c(O)cc(=O)[nH]c2=O)cc1  -26.3%
2. O=C(CN1CCOCC1)Nc1cccc([N+](=O)[O-])c1  -23.6%
3. CCOc1ccc(S(=O)(=O)NCCC(=O)NNC(=O)c2ccc(F)cc2)cc1  -14.6%
4. O=S1(=O)C[C@@H](N2CCN(CCO)CC2)[C@H](COCc2ccccc2)N1  -14.5%
5. Cc1ccc(-c2nc3c(C)cc(Br)cn3c2Cc2ccccc2)cc1  -13.2%
6. COc1ccc(-c2cnc3c(c2)C(=O)N([C@H](C)CO)C[C@@H](C)[C@H](CN(C)Cc2ccccc2)O3)cc1  -12.1%
7. CC(C)(C)c1ccc(S(=O)(=O)NC(=O)C2(C)CCN2C(=O)CC2CC2)cc1 (stereo not given)  -12%
8. Nc1cc(=O)n(Cc2ccccc2)c(=O)n1Cc1ccccc1  -11.9%
9. O=C(NN=Cc1ccccc1O)NN=Cc1ccccc1O  -11.7%
10. O=S(=O)(NC1CC1)c1ccc(Cl)cc1  -11.6%
11. CCOC(=O)C1=CCC(c2ccc(F)cc2)N(S(=O)(=O)c2ccc(C)cc2)C1 (stereo not given)  -10.4%
12. O=C1NC[C@H](Cc2ccc(O)cc2)N(C[C@@H]2CCCN2C[C@H](Cc2ccccc2)N2C[C@H](Cc3ccccc3)N(CC3CCCCC3)C(=O)C2=O)C1=O  -9.78%
13. Cc1ccc2nc(SCc3nnc(-c4ccccc4[N+](=O)[O-])o3)c(C#N)cc2c1  -9%
14. COC(=O)c1ccc2nc(-c3ccccc3)c(Cc3ccc(OC)cc3C)n2c1  -8.32%
15. CCCNC(=O)C1(C)CCN(C(=O)c2cc(F)ccc2C)C1 (stereo not given)  -7.98%
16. Cc1cc(Br)cn2c(Cc3ccccc3C(F)(F)F)c(C3CCCCC3)nc12  -6.9%
17. CCCCCn1nnnc1C1c2ccccc2C(=O)N1Cc1ccco1 (stereo not given)  -6.84%
18. COc1cc(/C=C/C(=O)OCC(=O)NC(=O)NCc2ccccc2)ccc1OCC#N  -6.76%
19. COc1ccc(OC)c(NC(=O)C2(C)CCN2C(=O)Cc2ccccc2)c1 (stereo not given)  -5.3%
20. CC(=O)C[C@@H]1OC[C@H](C)N1S(=O)(=O)c1ccc(C)cc1  -5.26%
21. COc1ccc(-c2nnc(-c3ccc4ccccc4c3)o2)cc1  -4.59%
22. COc1cc(NC(=O)C2=C(C)OCCS2)c(Cl)cc1C(=O)NCCCN1CCCC(C)C1 (stereo not given)  -4.33%
23. CC1=C(C(=O)N(C(C)C)C(C)C)CC(CC(=O)NCC2CCCCC2)C(=O)N1Cc1ccccc1 (stereo not given)  -4.13%
24. O=C(Nc1cccc([N+](=O)[O-])c1)Nn1cnnc1  -2.87%
25. COCCCNC(=O)c1ccc(-c2c(C)noc2C)c2ccoc12  -2.73%
26. OC[C@@H]1CN(Cc2ccc3c(c2)OCO3)C[C@H](n2cnc3c(NCc4ccco4)ncnc32)O1  -2.35%
27. CC1CCC(NS(=O)(=O)c2ccc3c(c2)n(C)c(=O)c(=O)n3C)CC1 (stereo not given)  -1.85%
28. CCOC(=O)[C@]12CCC=C1N(Cc1ccccc1)C(=O)[C@H](CC(=O)N1CCCC1)C2  -1.56%
29. O=C(CSc1nc2[nH]ncc2c(=O)[nH]1)Nc1ccc(F)cc1  -1.42%
30. COc1cc(/C=C/C(=O)Nc2ccc(OC)c(S(=O)(=O)N3CCOCC3)c2)ccc1OCC#N  -0.928%
31. Clc1ccc2c(c1)C1=C(C(c3ccncc3)O2)C(c2ccc(Br)cc2)n2ncnc2N1 (stereo not given)  -0.898%
32. Cn1cnc(S(=O)(=O)N2C[C@@H](O)COC[C@@H]3O[C@H](CC(=O)NC4CCC4)CC[C@H]32)c1  -0.717%
33. CC(=O)NC(c1cccc(F)c1)c1nc(-c2cccc(F)c2)cs1 (stereo not given)  -0.575%
34. COc1ccc(NC(=O)c2sc(=O)n(Cc3ccc(S(=O)(=O)N(C)C)cc3)c2C)cc1  -0.145%
35. COC(=O)c1ccc(/C=C2/C(=O)Oc3ccccc32)cc1  -0.125%
36. Cc1cc(C)c([N+](=O)[O-])cc1-c1ccc(/C=N/NC(=O)c2nonc2N)o1  0.266%
37. Cc1nccn1-c1ccc(NC(=O)[C@H]2O[C@@H](n3ccc(=O)[nH]c3=O)[C@H](O)[C@@H]2O)cc1  0.546%
38. CN(C(=O)COC(=O)c1ccc(Br)o1)c1c(N)n(Cc2ccccc2)c(=O)[nH]c1=O  2.32%
39. CCOC(=O)[C@]12CCCC=C1N(CCC1=CCCCC1)C(=O)[C@H](CC(=O)NCCCOC)C2  2.46%
40. CN(C)c1ccc(-c2nnc(-c3cccnc3)o2)cc1  3.15%
41. Cc1cccc(CN2CCN(C3CN(Cc4cn(Cc5ccccc5F)nn4)S(=O)(=O)C3)CC2)c1 (stereo not given)  3.36%
42. O=C(c1cc(C2CCCCN2S(=O)(=O)c2ccccc2)on1)N1CCOCC1 (stereo not given)  3.83%
43. O=C(C(=O)N1CCC(c2ccccc2)CC1)c1ccccc1  3.91%
44. COc1ccc(-n2ncc3c(SCC(=O)NNC(C)=O)ncnc32)cc1  4.95%

For COc1cc(=O)[nH]c(=O)n1C(=O)Cc1ccccc1, the Potency was 2.99 µM (active).
In the case of C=CS(=O)c1sc(Cl)c(N2CCOCC2)c1[N+](=O)[O-] (stereo not given), the Potency is reported as 1.34 µM (active).
In the case of Cc1cc2nc3c(=O)n(Cc4ccccc4)c(=O)[nH]c3nc2cc1N, the Potency is reported as 3.36 µM (active).
With Cn1sc(=O)c2cc(S(=O)(=O)NC3CC3)ccc21 the Potency was 2.12 µM (active).
In the case of COc1ccc(NC(=O)CSc2ncnc3[nH]ncc23)cc1, the Potency is reported as 3.77 µM (active).
In the case of Cc1ccc(-c2ccc(/C=C(\C#N)C(N)=S)o2)c([N+](=O)[O-])c1, the Potency is reported as 26.7 µM (active).
Brc1ccc(C2=CC(c3ccco3)n3ncnc3N2)cc1 (stereo not given) was tested, and the Potency was 23.8 µM (active).
For COC(=O)/C=C\C(=O)Nc1cccc([N+](=O)[O-])c1, the Potency was 5.97 µM (active).
COc1cc(/C=C/C(=O)OCC(=O)N2CCOCC2)ccc1OCC#N was tested, and the Potency was 26.7 µM (active).
O=C1Oc2ccccc2C(=O)/C1=C/c1ccccc1O was tested, and the Potency was 2.67 µM (active).
For Nc1ccc(-c2nnc(-c3ccc(-c4ccccc4)cc3)o2)cc1, the Potency was 13.4 µM (active).
